# Records with an inconclusive call do not appear. Activity calls are given as the source filed them. How the source made its calls: active means hit-call score of the fitted dose curve at least 0.9, where 1 is the maximum; inconclusive means response in the unintended direction; inactive means score below 0.9.
# Assays:
# [1] = target: rat Gamma-Aminobutyric Acid Type A Receptor, Non-Selective (GABAR-NonSelective), Gabra1 (gene 29705) (UniProt P62813); assay: NVS_LGIC_rGABAR_NonSelective: NovaScreen (NVS) Ligand-Gated Ion Channel Assay for rat Gamma-Aminobutyric Acid Type A Receptor, Non-Selective (GABAR-NonSelective) (AID 2283326)
# Method in brief: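 Radioligand displacement on rat whole-brain extract, 1 h, filter scintillation readout; signal loss fitted versus DMSO. Primary screen in duplicate at 25 uM; hits (e.g. ≥30% inhibition) retested in concentration-response up to 50 uM.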
# [2] = target: bovine Gamma-Aminobutyric Acid Type A Receptor Agonist (GABAR Agonist), GABRA1 (gene 780973) (UniProt P08219); assay: NVS_LGIC_bGABAR_Agonist: NovaScreen (NVS) Ligand-Gated Ion Channel Assay for bovine Gamma-Aminobutyric Acid Type A Receptor Agonist (GABAR Agonist) (AID 2283338)
# Method in brief: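 Radioligand binding to bovine cerebellar membranes in agonist format, read by filter-based scintillation counting after 1 h. Primary screen in duplicate at 25 uM, with actives followed in concentration series. Gain of signal versus DMSO.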
# [3] = target: Estrogen receptor (Homo sapiens) (UniProt P03372); assay: OT_ER_ERaERa_1440: Odyssey Thera (OT) 24-hour HEK293T Protein-Complementation Assay for Estrogen Receptor-alpha/-alpha Homodimer (AID 2283349);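 further: hits raise fluorescence above DMSO for agonists and antagonists alike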
# Chain of Estrogen receptor (Homo sapiens) (P03372 whole entry, looked up, the tested form may be a part): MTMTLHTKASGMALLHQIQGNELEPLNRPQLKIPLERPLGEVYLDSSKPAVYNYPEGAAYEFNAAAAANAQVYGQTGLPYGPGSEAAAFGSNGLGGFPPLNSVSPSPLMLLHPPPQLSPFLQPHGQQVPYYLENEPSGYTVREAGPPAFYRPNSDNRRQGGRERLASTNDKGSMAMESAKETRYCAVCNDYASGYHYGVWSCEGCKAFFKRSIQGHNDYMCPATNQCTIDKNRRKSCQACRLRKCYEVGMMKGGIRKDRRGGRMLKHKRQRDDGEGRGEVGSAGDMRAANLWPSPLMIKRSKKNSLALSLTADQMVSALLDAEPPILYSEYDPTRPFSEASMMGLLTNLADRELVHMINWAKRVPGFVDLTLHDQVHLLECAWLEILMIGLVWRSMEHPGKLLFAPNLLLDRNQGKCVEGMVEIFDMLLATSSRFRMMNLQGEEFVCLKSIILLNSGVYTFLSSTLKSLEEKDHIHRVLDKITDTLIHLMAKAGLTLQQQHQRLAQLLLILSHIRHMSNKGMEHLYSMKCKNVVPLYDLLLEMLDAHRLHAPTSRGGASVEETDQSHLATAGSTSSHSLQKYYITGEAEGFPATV
# Method in brief: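 Protein-fragment complementation between two human ERα ligand-binding domains (aa 310-547) in stably transfected HEK293T cells was monitored after 24 h treatment, using fluorescence intensity relative to vehicle controls.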
# [4] = target: Estrogen receptor (Homo sapiens) (UniProt P03372); assay: OT_ER_ERaERa_0480: Odyssey Thera (OT) 8-hour HEK293T Protein-Complementation Assay for Estrogen Receptor-alpha/-alpha Homodimer (AID 2283351);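 further: rise in fluorescence from reassembled reporter fragments on ERα LBD homodimer in nucleus or whole cell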
# Method in brief: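 HEK293T, stable ERα LBD (aa 310-547) PCA homodimer; 8 h compound exposure; fluorescence intensity, laser scanning cytometer; positive fitting direction, DMSO baseline.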
# [5] = target: T1, Estrogen receptor (Homo sapiens) + Estrogen receptor beta (Homo sapiens) (UniProt P03372+Q92731); assay: OT_ER_ERaERb_0480: Odyssey Thera (OT) 8-hour HEK293T Protein-Complementation Assay for Estrogen Receptor-alpha/-beta Heterodimer (AID 2283352)
# T1 sequence (P03372 whole entry, looked up, the tested form may be a part): as above
# T1 sequence (Q92731 whole entry, looked up, the tested form may be a part): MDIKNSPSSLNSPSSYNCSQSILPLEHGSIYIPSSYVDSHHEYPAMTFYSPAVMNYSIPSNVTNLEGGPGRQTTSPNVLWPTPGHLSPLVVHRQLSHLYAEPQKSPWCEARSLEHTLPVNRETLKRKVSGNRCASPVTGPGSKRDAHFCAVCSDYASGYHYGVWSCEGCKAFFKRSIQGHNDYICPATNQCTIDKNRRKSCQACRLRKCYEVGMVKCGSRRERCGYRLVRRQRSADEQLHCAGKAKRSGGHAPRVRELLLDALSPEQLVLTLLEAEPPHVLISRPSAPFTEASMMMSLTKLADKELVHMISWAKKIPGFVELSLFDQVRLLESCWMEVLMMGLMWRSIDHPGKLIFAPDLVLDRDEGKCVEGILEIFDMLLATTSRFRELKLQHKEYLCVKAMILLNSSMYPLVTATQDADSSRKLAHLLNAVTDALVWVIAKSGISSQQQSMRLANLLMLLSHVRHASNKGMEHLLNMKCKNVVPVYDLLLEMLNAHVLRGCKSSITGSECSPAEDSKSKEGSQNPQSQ
# Method in brief: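 HEK293T protein-fragment complementation assay of ER-alpha/ER-beta LBD heterodimerisation, read 8 h after dosing. Mean nuclear/cytoplasmic fluorescence intensity measured by laser scanning cytometry; gain of signal fitted relative to DMSO.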
# [6] = target: T1, Estrogen receptor (Homo sapiens) + Estrogen receptor beta (Homo sapiens); assay: OT_ER_ERaERb_1440: Odyssey Thera (OT) 24-hour HEK293T Protein-Complementation Assay for Estrogen Receptor-alpha/-beta Homodimer (AID 2283356);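 further: heteromer of ER alpha and ER beta binding domains; hits raise reporter fluorescence and both agonists and antagonists give an increase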
# Method in brief: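 HEK293T stably expressing a PCA of ER alpha LBD (aa 310-547) and ER beta LBD (aa 263-489). After 24 h compound exposure, mean fluorescence intensity in nucleus (agonists) or nucleus and cytoplasm (antagonists) measured by laser scanning cytometry versus vehicle.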
# [7] = target: Estrogen receptor beta (Homo sapiens) (UniProt Q92731); assay: OT_ER_ERbERb_0480: Odyssey Thera (OT) 8-hour HEK293T Protein-Complementation Assay for Estrogen Receptor-beta/-beta Homodimer (AID 2283357);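 further: active means signal gain over DMSO baseline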
# Chain of Estrogen receptor beta (Homo sapiens) (Q92731 whole entry, looked up, the tested form may be a part): as above
# Method in brief: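 Cells (HEK293T, stable ER-beta LBD PCA pair) are treated 8 hours, fixed and Draq5-stained; signal is fluorescence intensity increase relative to vehicle, fitted in the gain direction.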
# [8] = target: rat Peripheral-type Benzodiazepine Receptor (PBR), Tspo (gene 24230) (UniProt P16257); assay: NVS_MP_rPBR: NovaScreen (NVS) Membrane Protein Assay for rat Peripheral-type Benzodiazepine Receptor (PBR) (AID 2283335)
# Chain of rat Peripheral-type Benzodiazepine Receptor (PBR), Tspo (gene 24230) (P16257 whole entry, looked up): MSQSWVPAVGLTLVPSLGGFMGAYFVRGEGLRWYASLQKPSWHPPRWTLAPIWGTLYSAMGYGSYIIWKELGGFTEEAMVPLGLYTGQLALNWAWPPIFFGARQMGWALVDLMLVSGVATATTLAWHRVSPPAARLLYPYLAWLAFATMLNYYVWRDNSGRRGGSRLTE
# Method in brief: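 Rat kidney membranes; radioligand binding with displacement, filter-based scintillation counting, 1 h incubation. Primary screen in duplicate at 25 uM, actives followed in concentration series; loss of binding vs DMSO.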
# [9] = target: bovine Estrogen Receptor (ER), ESR1 (gene 407238) (UniProt P49884); assay: NVS_NR_bER: NovaScreen (NVS) Nuclear Receptor Binding Assay for bovine Estrogen Receptor (ER) (AID 2283345);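 further: actives lower the bound radioligand count which means they displace the ER ligand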
# Chain of bovine Estrogen Receptor (ER), ESR1 (gene 407238) (P49884 whole entry, looked up): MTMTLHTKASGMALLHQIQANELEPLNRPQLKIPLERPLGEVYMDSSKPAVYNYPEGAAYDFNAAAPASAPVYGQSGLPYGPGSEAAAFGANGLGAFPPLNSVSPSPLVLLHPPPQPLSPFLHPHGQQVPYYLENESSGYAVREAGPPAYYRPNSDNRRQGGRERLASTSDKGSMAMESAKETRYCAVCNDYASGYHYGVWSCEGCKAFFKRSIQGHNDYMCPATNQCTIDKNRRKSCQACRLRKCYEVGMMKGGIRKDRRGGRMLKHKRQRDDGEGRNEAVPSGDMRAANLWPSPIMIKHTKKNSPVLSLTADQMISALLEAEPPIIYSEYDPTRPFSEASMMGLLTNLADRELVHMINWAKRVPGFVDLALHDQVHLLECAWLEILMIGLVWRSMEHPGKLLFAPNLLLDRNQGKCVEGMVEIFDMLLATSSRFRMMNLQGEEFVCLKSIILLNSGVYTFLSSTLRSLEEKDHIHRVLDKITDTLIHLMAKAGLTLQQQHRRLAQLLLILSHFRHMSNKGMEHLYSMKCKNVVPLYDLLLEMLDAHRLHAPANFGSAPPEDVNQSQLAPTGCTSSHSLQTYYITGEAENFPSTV
# Method in brief: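 Scintillation counting of displaced radioligand gave the readout; bovine uterine membrane extract supplied the receptor. Measured 18 h post-dose, normalized to DMSO baseline. Single 25 uM duplicate screen preceded concentration-response follow-up.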
# [10] = target: chimpanzee Androgen Receptor (AR), AR (gene 747460) (UniProt O97775); assay: NVS_NR_cAR: NovaScreen (NVS) Nuclear Receptor Binding Assay for chimpanzee Androgen Receptor (AR) (AID 2283346);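 further: radioligand displacement from AR measured by scintillation counting in a cell-free assay; a loss of bound radioligand signal versus DMSO counts as binding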
# Chain of chimpanzee Androgen Receptor (AR), AR (gene 747460) (O97775 whole entry, looked up): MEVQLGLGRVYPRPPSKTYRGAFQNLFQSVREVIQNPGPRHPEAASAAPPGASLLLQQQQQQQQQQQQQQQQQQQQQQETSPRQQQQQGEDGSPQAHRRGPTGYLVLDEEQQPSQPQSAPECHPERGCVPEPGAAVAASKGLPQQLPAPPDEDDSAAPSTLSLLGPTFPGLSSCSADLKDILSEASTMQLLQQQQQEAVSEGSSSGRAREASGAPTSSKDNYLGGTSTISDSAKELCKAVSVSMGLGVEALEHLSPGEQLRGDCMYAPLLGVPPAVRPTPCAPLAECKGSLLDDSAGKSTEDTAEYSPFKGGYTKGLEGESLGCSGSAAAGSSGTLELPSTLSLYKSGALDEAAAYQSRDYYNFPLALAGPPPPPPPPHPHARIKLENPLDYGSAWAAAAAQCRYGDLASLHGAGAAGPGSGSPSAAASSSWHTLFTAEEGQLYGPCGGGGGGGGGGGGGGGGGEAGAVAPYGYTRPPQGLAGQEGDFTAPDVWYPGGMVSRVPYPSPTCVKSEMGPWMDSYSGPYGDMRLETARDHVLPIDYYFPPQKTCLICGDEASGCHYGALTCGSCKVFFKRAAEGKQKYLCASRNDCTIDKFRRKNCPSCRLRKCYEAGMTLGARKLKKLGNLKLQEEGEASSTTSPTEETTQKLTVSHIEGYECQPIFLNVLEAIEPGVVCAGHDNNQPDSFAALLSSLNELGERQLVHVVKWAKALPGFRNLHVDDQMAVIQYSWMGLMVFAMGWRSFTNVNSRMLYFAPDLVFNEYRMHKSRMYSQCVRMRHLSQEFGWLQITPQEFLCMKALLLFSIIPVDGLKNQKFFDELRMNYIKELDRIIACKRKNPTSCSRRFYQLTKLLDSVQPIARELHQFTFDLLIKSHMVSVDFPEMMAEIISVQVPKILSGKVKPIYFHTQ
# Method in brief: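 Cell-free competition binding with insect-cell (Sf9/Sf21) extracted chimpanzee AR; scintillation signal from lysate at 72 h. Screened in duplicate at 25 uM, then concentration-response for actives; fitting relative to DMSO.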
# [11] = target: Estrogen receptor (Homo sapiens) (UniProt P03372); assay: NVS_NR_hER: NovaScreen (NVS) Nuclear Receptor Binding Assay for human Estrogen Receptor (ER) (AID 2283348)
# Method in brief: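 Scintillation signal from bound radioligand was measured 18 hours after chemical addition to cell-free MCF7 protein extracts, with DMSO as baseline. Activity was scored as signal loss; compounds ran first at 25 uM in duplicate.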
# [12] = target: Retinoic acid receptor alpha (Homo sapiens) (UniProt P10276); assay: NVS_NR_hRAR_Antagonist: NovaScreen (NVS) Nuclear Receptor Binding Assay for human Retinoic Acid Alpha Receptor Antagonism (RAR) (AID 2283358)
# Chain of Retinoic acid receptor alpha (Homo sapiens) (P10276 whole entry, looked up): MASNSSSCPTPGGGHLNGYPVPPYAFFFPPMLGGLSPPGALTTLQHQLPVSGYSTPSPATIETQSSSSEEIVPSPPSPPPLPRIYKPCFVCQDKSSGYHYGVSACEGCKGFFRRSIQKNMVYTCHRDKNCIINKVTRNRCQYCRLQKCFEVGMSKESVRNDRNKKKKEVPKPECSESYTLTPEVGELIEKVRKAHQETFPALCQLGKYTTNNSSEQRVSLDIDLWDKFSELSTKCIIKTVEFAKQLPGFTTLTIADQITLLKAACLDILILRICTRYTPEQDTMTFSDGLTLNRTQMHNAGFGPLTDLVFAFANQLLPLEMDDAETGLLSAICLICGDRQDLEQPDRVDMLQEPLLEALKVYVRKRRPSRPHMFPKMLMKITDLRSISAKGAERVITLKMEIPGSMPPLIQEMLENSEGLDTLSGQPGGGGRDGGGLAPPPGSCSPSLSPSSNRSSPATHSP
# Method in brief: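 TR-FRET, cell-free, antagonist format; 2 h incubation after dosing; DMSO = baseline; signal loss fitted; 25 uM duplicate primary, then conc. series.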
# [13] = target: human Peroxisome Proliferator-activated Receptor alpha (PPARa), PPARA (gene 5465) (UniProt Q07869); assay: NVS_NR_hPPARa: NovaScreen (NVS) Nuclear Receptor Binding Assay for human Peroxisome Proliferator-activated Receptor alpha (PPARa) (AID 2283359);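 further: activity means loss of TR-FRET signal versus DMSO baseline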
# Method in brief: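 Chemicals were first screened in duplicate at 25 uM, and active ones were retested across concentration series. Binding was monitored by TR-FRET one hour after dosing, with decreased signal against DMSO counted as activity.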
# [14] = target: human Opioid Receptor Mu (Opiate Mu), OPRM1 (gene 4988) (UniProt P35372); assay: NVS_GPCR_hOpiate_mu: NovaScreen (NVS) G Protein-Coupled Receptor Assay for human Opioid Receptor Mu (Opiate Mu) (AID 2283290);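 further: hits lower bound tracer signal versus DMSO meaning displacement of the ligand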
# Chain of human Opioid Receptor Mu (Opiate Mu), OPRM1 (gene 4988) (P35372 whole entry, looked up): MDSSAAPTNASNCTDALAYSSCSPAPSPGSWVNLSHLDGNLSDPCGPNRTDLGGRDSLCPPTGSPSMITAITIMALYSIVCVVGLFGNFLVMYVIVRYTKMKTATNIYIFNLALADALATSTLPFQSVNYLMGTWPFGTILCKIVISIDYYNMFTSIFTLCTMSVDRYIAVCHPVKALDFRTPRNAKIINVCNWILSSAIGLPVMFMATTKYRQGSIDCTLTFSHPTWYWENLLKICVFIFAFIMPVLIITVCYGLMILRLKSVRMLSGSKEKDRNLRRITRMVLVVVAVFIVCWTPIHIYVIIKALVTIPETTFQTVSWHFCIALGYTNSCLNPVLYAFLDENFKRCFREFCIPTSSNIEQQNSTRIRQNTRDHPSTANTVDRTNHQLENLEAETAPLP
# Method in brief: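 CHO-derived receptor protein, cell-free; radioligand displacement, filtration + scintillation counting, read at 2.5 h. DMSO = negative control/baseline. Primary: 25 uM single conc, duplicate; secondary: concentration series.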
# [15] = target: Androgen Receptor/SRC-1 Co-activator, AR (gene 367) (UniProt P10275); assay: OT_AR_ARSRC1_0960: Odyssey Thera (OT) 16-hour HEK293T Protein-Complementation Assay for Androgen Receptor/SRC-1 Co-activator (AID 2283353);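 further: actives raise the signal above DMSO so potency reflects increased AR and SRC-1 complex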
# Chain of Androgen Receptor/SRC-1 Co-activator, AR (gene 367) (P10275 whole entry, looked up, the tested form may be a part): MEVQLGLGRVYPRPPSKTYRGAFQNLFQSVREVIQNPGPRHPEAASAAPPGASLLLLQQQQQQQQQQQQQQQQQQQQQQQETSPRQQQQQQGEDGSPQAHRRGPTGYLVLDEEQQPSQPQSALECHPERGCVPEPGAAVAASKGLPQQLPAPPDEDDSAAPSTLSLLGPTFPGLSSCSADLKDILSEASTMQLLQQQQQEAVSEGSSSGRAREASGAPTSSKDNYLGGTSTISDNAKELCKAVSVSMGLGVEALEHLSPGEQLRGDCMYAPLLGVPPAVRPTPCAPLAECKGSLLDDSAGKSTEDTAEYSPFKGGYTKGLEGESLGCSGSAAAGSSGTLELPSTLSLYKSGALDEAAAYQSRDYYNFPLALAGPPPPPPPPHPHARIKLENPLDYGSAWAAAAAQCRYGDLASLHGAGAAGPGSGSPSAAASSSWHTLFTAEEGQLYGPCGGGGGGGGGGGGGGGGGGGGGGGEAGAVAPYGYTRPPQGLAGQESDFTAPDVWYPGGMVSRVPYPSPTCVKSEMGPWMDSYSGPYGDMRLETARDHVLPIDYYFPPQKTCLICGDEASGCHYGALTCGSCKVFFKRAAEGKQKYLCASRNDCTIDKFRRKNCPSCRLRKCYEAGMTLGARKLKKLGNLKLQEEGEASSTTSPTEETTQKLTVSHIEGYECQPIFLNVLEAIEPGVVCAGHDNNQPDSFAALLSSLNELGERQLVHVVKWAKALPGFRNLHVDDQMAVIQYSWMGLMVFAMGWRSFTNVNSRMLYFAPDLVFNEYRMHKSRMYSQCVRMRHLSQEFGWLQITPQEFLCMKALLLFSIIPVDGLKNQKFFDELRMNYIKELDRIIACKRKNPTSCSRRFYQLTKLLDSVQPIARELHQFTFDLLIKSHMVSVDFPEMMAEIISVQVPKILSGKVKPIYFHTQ
# Method in brief: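 Split-Venus PCA, AR/SRC-1 fusions, stable HEK293T; 16 h compound exposure; imaged at 488 and 635 nm; N/C ratio (488 nm channel), min 400 cells/image; positive-direction fit, DMSO baseline.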
# [16] = target: Androgen Receptor/SRC-1 Co-activator, AR (gene 367) (UniProt P10275); assay: OT_AR_ARSRC1_0480: Odyssey Thera (OT) 8-hour HEK293T Protein-Complementation Assay for Androgen Receptor/SRC-1 Co-activator (AID 2283354);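 further: hits raise the complementation signal above DMSO so AC50 marks enhancers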
# Method in brief: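 Measures AR/SRC-1 binding by Venus YFP fragment complementation in HEK293T stable lines at 8 h post-dose. Imaging quantifies the 488nm nucleus/cytoplasm ratio in ≥400 cells; DMSO defines baseline.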
# [17] = target: Sodium channel protein type 1 subunit alpha (Rattus norvegicus) (UniProt P04774); assay: NVS_IC_rNaCh_site2: NovaScreen (NVS) Ion Channel Assay for rat Sodium Channel, Site 2 (NaCh) (AID 2283322);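 further: hit means loss of radioligand binding signal relative to DMSO so AC50 marks displacement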
# Method in brief: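 Membranes: rat forebrain. Format: competitive radioligand displacement, filter separation, scintillation readout, 1 h exposure. Primary screen in duplicate at 25 uM; actives retested in concentration series.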
structure (smiles),measurement,setting,value
C1CNCCN1,AC50,[1],3.59 µM (active)
same,AC50,[2],25 µM (active)
same,outcome,[3],inactive
same,outcome,[4],inactive
same,outcome,[5],inactive
same,outcome,[6],inactive
same,outcome,[7],inactive
CC(Cl)COP(=O)(OCC(C)Cl)OCC(C)Cl (stereo not drawn),AC50,[8],13.4 µM (active)
CCCCC/C=C\C/C=C\CCCCCCCC(=O)O,AC50,[8],5.8 µM (active)
same,outcome,[9],inactive
same,AC50,[10],25 µM (active)
same,AC50,[11],25 µM (active)
same,outcome,[3],inactive
same,outcome,[4],inactive
same,outcome,[12],inactive
same,AC50,[13],13.1 µM (active)
O=C(O)c1cc(O)c2ccccc2c1O,AC50,[8],13.6 µM (active)
same,outcome,[9],inactive
same,AC50,[10],35 µM (active)
same,outcome,[4],inactive
CC1=C(O)C(=O)C(C)O1 (stereo not drawn),outcome,[14],inactive
O=c1c(O)c(-c2ccc(O)cc2O)oc2cc(O)cc(O)c12,outcome,[8],inactive
same,outcome,[9],inactive
same,AC50,[10],9.55 µM (active)
same,AC50,[11],4.3 µM (active)
same,outcome,[3],inactive
same,outcome,[4],inactive
same,AC50,[12],6.95 µM (active)
N#Cc1ccc(C(c2ccc(C#N)cc2)n2cncn2)cc1,AC50,[8],6.92 µM (active)
same,AC50,[10],7.43 µM (active)
same,outcome,[11],inactive
same,outcome,[3],inactive
same,outcome,[4],inactive
same,outcome,[5],inactive
same,outcome,[15],inactive
same,outcome,[16],inactive
same,outcome,[6],inactive
same,outcome,[7],inactive
CCOC(=O)C1=NN(c2ccc(Cl)cc2Cl)C(C)(C(=O)OCC)C1 (stereo not drawn),AC50,[8],9.42 µM (active)
Nc1nc(N)nc(-c2ccccc2)n1,outcome,[17],inactive
same,outcome,[9],inactive
O=C(Oc1ccccc1)c1ccccc1C(=O)Oc1ccccc1,AC50,[8],30.9 µM (active)
O=C(OCc1ccccc1)c1ccc(O)cc1,AC50,[8],3.77 µM (active)
same,AC50,[9],1.18 µM (active)
same,AC50,[10],25 µM (active)
same,AC50,[11],0.212 µM (active)
same,AC50,[3],37.3 µM (active)
same,AC50,[4],18.9 µM (active)
same,AC50,[5],4.92 µM (active)
same,AC50,[6],33.6 µM (active)
same,AC50,[7],3.98 µM (active)
CC/C=C\C/C=C\C/C=C\CCCCCCCC(=O)OC,AC50,[14],16.1 µM (active)
same,AC50,[8],13.3 µM (active)
CC(CCC(=O)O)(c1ccc(O)cc1)c1ccc(O)cc1,AC50,[9],12.2 µM (active)
same,AC50,[11],4.34 µM (active)
same,outcome,[4],inactive
same,AC50,[5],39.1 µM (active)
same,AC50,[6],60.1 µM (active)
same,AC50,[7],31.8 µM (active)
C=C(C)C(=O)OCC(O)COc1ccc(C(C)(C)c2ccc(OCC(O)COC(=O)C(=C)C)cc2)cc1 (stereo not drawn),outcome,[9],inactive
CC(C)(c1ccccc1)c1ccc(Nc2ccc(C(C)(C)c3ccccc3)cc2)cc1,outcome,[9],inactive
same,outcome,[11],inactive
same,outcome,[3],inactive
same,outcome,[4],inactive
CCCCCCCCCCCCCCCCCCOS(=O)(=O)O,outcome,[9],inactive
same,outcome,[11],inactive
same,outcome,[4],inactive
same,outcome,[5],inactive
same,AC50,[6],23.7 µM (active)
same,outcome,[7],inactive
same,outcome,[12],inactive
Nc1ccc(O)c([N+](=O)[O-])c1,outcome,[9],inactive
same,outcome,[11],inactive
